# The full ranking holds about 1,700 compounds; the median of “T2 sensor activation Q score (MG/GFP ratio z-score vs DMSO controls)” is about 0.3, and the highest 2% start at about 1.9. Shown is part of a subset that was picked to be rich in the highest values.
# System: ppGalNAc-T2 sensor
# Test: T2 sensor activation Q score (MG/GFP ratio z-score vs DMSO controls) (SD units); higher = more sensor activation (inhibition of ppGalNAc-T2 glycosylation)
# Conditions: HEK293 sensor cells; 10 µM; 6 h
# Procedure: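 Cells were treated with compound at 10 uM for 6 h, then MG/GFP ratio was read by flow cytometry (10,000 cells per well, duplicate wells). Q = (R - R_neg)/SD_neg relative to DMSO vehicle controls; the signal rises when the glycosyltransferase is inhibited.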
row,SMILES,T2 sensor activation Q score
1,CN(C)c1ccc(C(c2ccc(N(C)C)cc2)c2ccc([N+](=O)[O-])cc2)cc1,0.55
2,CCOC(=O)c1csc(-c2ccc(COC(=O)c3ccccc3)o2)n1,-1
3,COc1ccc(Cc2nnc(SC)n2-c2ccc(F)cc2)cc1OC,0.45
4,C(=N\Nc1nnn(Cc2ccccc2)n1)/c1ccccc1,0.5
5,O=C(c1ccccc1)c1ccc(-c2ccc(O)cc2)cc1,1.55
6,O=[N+]([O-])c1cccc(/C=C/c2ccccn2)c1,-1.2
7,Nc1cc(N)nc(CS)n1,1.45
8,CSc1nc(N)c(C(=O)Nc2ccc([N+](=O)[O-])cc2)s1,0.05
9,CC(=O)Nc1ccc(S(=O)(=O)N/N=c2/sc3ccccc3n2C)cc1N,-0.6
10,Clc1nnc(NC2CCCCC2)c(Cl)c1Cl,0.15
11,Cc1ccc(NC(=O)NNC(=O)CSC2CCc3ccccc32)c(C)c1 (configuration not stated),-1.2
12,O=c1[nH]c(=S)c2ncn(-c3ccccc3)c2[nH]1,-1.3
13,NC(=O)NC(=O)c1nccnc1C(=O)O,-0.2
14,O=C(Nc1ccsn1)c1ccc(Cl)cc1Cl,1.25
15,O=C1C2C3C=CC(CC3)C2S(=O)(=O)C2C3C=CC(CC3)C12 (configuration not stated),1.8
16,Cn1ncc2c(Sc3ccc(Cl)cc3)ncnc21,1.3
17,Cn1c(=O)c2[nH]c(N3CCCCC3)nc2n(C)c1=O,2.15
18,S=c1[nH]c2ccccc2c2ccccc12,1.95
19,O=C(C=Cc1ccc(O)c(O)c1)c1ccccc1O,-0.4
20,COC(=O)c1cc(C)[nH]c2c(C)cc3nc4ccccc4c3c12,0.65
21,CC(=O)c1c(O)c(C)c(O)c2c1OC1=CC(=O)/C(=C(/C)N)C(=O)C12C (configuration not stated),-1.2
22,FC(F)(F)c1cccc(OCC2CNC(=S)O2)c1 (configuration not stated),0.65
23,O=C1C2C3C=CC(O3)C2C(=O)N1Nc1ccccc1 (configuration not stated),0.25
24,COc1ccccc1NC(=O)Oc1cccc(OC(=O)c2ccccc2)c1,0.2

row,SMILES,T2 sensor activation Q score
1,C/C=C1\NC(=O)[C@H]2CSSCC/C=C/[C@H](CC(=O)N[C@H](C(C)C)C(=O)N2)OC(=O)[C@H](C(C)C)NC1=O,3
2,CCN1CCCC(Sc2nc3c([nH]2)c(=S)n(C)c(=O)n3C)C1 (configuration not stated),0.45
3,CCCc1nc2c([nH]1)c(=O)n(C)c(=O)n2C,1.8
4,COC(=O)c1ccc(Cn2cnc3c(Cl)ncnc32)cc1,1.6
5,COc1ccccc1/C=C(\C#N)C(=O)O,1.4
6,CSc1ncc2[nH]c(C(O)c3ccccc3)nc2n1 (configuration not stated),-0.45
7,CC(=O)Oc1c(C)c(OC(C)=O)c2c(c1C(C)=O)OC1CC(=O)C(C(C)=O)=C(O)C21C (configuration not stated),-1.8
8,CC(=O)[C@H]1CC[C@H]2[C@@H]3CCC4=CC(=O)C=C[C@]4(C)[C@H]3C(=O)C[C@]12C,1.65
9,O=[N+]([O-])c1c(N2CCN(CCO)CC2)nc2ccccn12,0.7
10,CCOC(=O)Nc1ccc2nc(N3CCCCCC3)sc2c1,0.95
11,N#C/C(=C\c1c[nH]c2ccccc12)C(N)=O,0.8
12,Cc1c(Cl)cccc1NC(=O)CC1Sc2ccccc2NC1=O (configuration not stated),2
13,O=c1nc(Oc2ccccc2)nc2ncccn12,1.9
14,CCCCN1C(=O)CC2CCOC21C (configuration not stated),-0.45
15,CCc1nc(N)nc(N)c1-c1ccc(N(C)Cc2ccccc2)c([N+](=O)[O-])c1,-1.25
16,C#CC(C)OCC1CNC(=S)O1 (configuration not stated),-1.4
17,NC(=O)c1nc2c([nH]c1=O)CCCC2,-0.85
18,Cc1cc(N)c2cc(NC(=O)C=Cc3ccccc3Cl)ccc2n1,1.5
19,Oc1c(N=Nc2nn[nH]n2)ccc2ccccc12,3.6
20,Cc1cc2nc(-c3ccccn3)c(-c3ccccn3)nc2cc1C,2.4
21,Nc1ccn(C2OC(CCl)C(O)C2O)c(=O)n1 (configuration not stated),-0.65
22,CC1CC(C)(C)C2=NCCN21 (configuration not stated),1.3
23,Cc1c(COC(=O)NC(C)C)c(COC(=O)NC(C)C)c2n1CS(=O)(=O)C2,-0.4
24,Cn1c2c(sc1=O)CCC2,-0.4

row,SMILES,T2 sensor activation Q score
1,COc1cnc(SC)nc1Nc1ccc(C#N)cc1,1.65
2,Cc1csc(NC(=O)c2ccc(C(=O)Nc3nc(C)cs3)cc2)n1,0.5
3,Cc1ccc(C#CC(C)(O)C(C)(C)C)cn1 (configuration not stated),-0.05
4,CN1C(=C=Cc2cc(I)c(O)c(I)c2)C(C)(C)c2ccccc21,3.65
5,Cc1nc(SCC(=O)O)n[nH]1,-1.55
6,Oc1ccc(Cc2ccc(Cl)cc2)c(O)c1,1.3
7,CC1=NCC(C)c2ccccc21 (configuration not stated),3.25
8,Cc1cn(C2CC(O)C(CO)O2)c(=O)n(Cc2ccccc2)c1=O (configuration not stated),0.85
9,N#CC1C(=O)NC(=O)C(C#N)C12CCCC(C(F)(F)F)C2 (configuration not stated),0.45
10,Nc1nnc(-c2cccnc2)s1,0.6
11,CCOc1ccc(/C=C2\CCc3ccccc3C2=O)cc1,0.5
12,CCC1(CC)C(=O)NC(=S)N=C1N,1.7
13,CC(=O)Nc1ccc(OC(=O)Oc2ccc(NC(C)=O)cc2)cc1,1.2
14,COc1ccc(-c2cc(-c3ccccc3)c(-c3ccccc3)nn2)cc1,-0.95
15,C/C(=N/O)[C@H]1CC[C@H]2[C@@H]3CC[C@@H]4C/C(=N\O)CC[C@]4(C)[C@H]3[C@@](C)(O)C[C@]12C,0.5
16,CCOP(=O)(OCC)/C(C#N)=C/c1ccc(-c2ccc(F)cc2F)o1,-0.9
17,Cn1c(=O)c2c(nc(Cc3ccccc3)n2C)n(C)c1=O,1.35
18,CCSc1nc(O)cc(=O)[nH]1,-0.9
19,O=C(/C=C/c1cccnc1)/C=C/c1cccnc1,1.6
20,CC(C)NCC1CCc2cc(CO)c([N+](=O)[O-])cc2N1 (configuration not stated),-0.55
21,CCCCCC(=O)N1CCCCC1,-1.85
22,COC(=O)c1cc2c(n1S(=O)(=O)c1ccc(C)cc1)C(=O)C(=O)c1[nH]cc(C(=O)OCc3ccccc3)c1-2,2
23,CSC1=NC=C(C#N)C2=NC(c3ccc(Cl)cc3)NN12 (configuration not stated),2.45
24,CC(C)(C)CC(C)(C)N1CNC(=S)NC1,0.45

# Reference: the supplement of paper PMC5407854, “Inhibitor of ppGalNAc-T3-mediated O-glycosylation blocks cancer cell invasiveness and lowers FGF23 levels” (eLife, 2017)
